Measurements from PubChem BioAssay (NCATS).
Results filed as inconclusive are left out. Unless noted, calls come from the whole dose curve; as a rule, active = well fitted curve in either direction with a large enough effect (not every such curve was filed as active); inconclusive = small, poorly fitted or top-dose-only effect, or another doubt; inactive = flat fitted curve, though single readings scatter.

Legend:
[1] = AP1 Signaling Pathway (AID 357); settings: ME-180 AP-1-bla reporter, EGF-induced, beta-lactamase ratio, 5 h; at 17.2 µM (top of the series) unless noted;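 note: ME-180 reporter cells stimulated with EGF at its EC50 level; % is set by controls: 0 for no effect and ±100 for the full control effect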
In short: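 Titration-series screen for positive or negative modulators of EC50 EGF-induced signaling in ME-180 cells carrying an AP-1-driven beta-lactamase reporter. After 5 hours at 37 degrees Celsius, CCF4 460nm/530nm emission ratio gave %Activity; AC50 values derived.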

[2] = NFAT Signaling Pathway (AID 444); settings: Jurkat NFAT-bla M1, carbachol, beta-lactamase ratio, 5 h; at 17.2 µM (top of the series) unless noted;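 note: carbachol stimulus at about its EC50 of 1 µM final; % is set by controls: 0 for no effect and ±100 for the full control effect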
In short: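 Jurkat cells carrying an NFAT-driven β-lactamase reporter and co-transfected muscarinic M1 receptor were treated with compound plus carbachol (1 uM final, an EC50 level) for 5 h at 37 °C. CCF4 loading followed for 1 h at RT; 460/530 nm ratio gave %activity.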

[3] = Stat Signaling Pathway (AID 446); settings: ME-180 (cervical carcinoma) SIE beta-lactamase reporter, IL-6 stimulated, 5 h; at 17.2 µM (top of the series) unless noted;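 note: ME-180 cervical cancer cells given 40 pM IL-6 alongside compound; SIE-controlled beta-lactamase reporter measured as 460/530 nm FRET emission ratio; % is set by controls: 0 for no effect and ±100 for the full control effect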
In short: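 IL-6/STAT signaling read in ME-180 cells via an SIE beta-lactamase reporter. Stimulus was 40 pM IL-6 (its AC50) for 5 hrs, so both activation and inhibition register.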

[4] = target: Glucocorticoid receptor (Homo sapiens) (UniProt P04150); assay: GR-GFP Redistribution (AID 450;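 active = compounds whose dose series gives a full or clear partial fitted curve of increased nuclear translocation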; note: potency is the fitted concentration of half-maximal effect)
Sequence of Glucocorticoid receptor (Homo sapiens) (P04150 whole entry, looked up): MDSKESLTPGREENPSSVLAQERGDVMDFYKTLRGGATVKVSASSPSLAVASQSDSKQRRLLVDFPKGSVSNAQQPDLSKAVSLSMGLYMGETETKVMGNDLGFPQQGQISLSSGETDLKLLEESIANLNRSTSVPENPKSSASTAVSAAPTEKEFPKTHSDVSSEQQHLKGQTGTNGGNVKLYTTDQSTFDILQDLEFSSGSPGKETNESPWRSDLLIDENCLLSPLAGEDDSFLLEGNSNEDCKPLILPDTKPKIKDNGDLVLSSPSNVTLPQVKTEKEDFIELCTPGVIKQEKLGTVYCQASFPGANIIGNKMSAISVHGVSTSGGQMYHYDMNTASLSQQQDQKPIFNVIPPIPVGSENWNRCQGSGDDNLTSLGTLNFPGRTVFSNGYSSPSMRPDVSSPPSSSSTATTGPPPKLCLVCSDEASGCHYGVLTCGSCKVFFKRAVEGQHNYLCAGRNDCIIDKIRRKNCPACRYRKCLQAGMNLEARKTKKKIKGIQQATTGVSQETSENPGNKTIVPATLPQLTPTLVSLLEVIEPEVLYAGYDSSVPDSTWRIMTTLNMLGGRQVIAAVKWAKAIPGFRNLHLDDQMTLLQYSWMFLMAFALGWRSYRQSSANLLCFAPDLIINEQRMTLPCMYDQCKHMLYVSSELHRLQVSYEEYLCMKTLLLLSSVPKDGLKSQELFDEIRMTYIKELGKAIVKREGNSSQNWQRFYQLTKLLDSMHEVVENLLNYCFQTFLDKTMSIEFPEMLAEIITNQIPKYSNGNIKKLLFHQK

O=S(=O)(O)c1nc2ccccc2n1Cc1ccc(Cl)cc1Cl
inactive: activity change, negative = inhibition [1] 18.6% | activity change, negative = inhibition [2] 7.47% | activity, negative = inhibition [3] -9% | Potency [4] > 20.6 µM

COc1ccccc1C(=O)NCC(=O)n1nc(C)cc1C
inactive: activity change, negative = inhibition [1] -3.59% | activity change, negative = inhibition [2] -5.21% | activity, negative = inhibition [3] 10.4% | Potency [4] > 20.6 µM

CCOC(=O)c1cc(CC)sc1NC(=O)C1CC1
inactive: activity change, negative = inhibition [1] -23.9% | activity change, negative = inhibition [2] 12.8% | activity, negative = inhibition [3] -13.8% | Potency [4] > 20.6 µM

O=C(Cc1ccc(Cl)cc1)Nc1cccc(-c2nnc(-c3ccco3)o2)c1
inactive: activity change, negative = inhibition [1] -5.69% | activity change, negative = inhibition [2] 11.3% | activity, negative = inhibition [3] -1.67% | Potency [4] > 20.6 µM

Cc1nnc(N2CCCCC2)c2ccccc12
inactive: activity change, negative = inhibition [1] -1.88% | activity change, negative = inhibition [2] 13.3% | activity, negative = inhibition [3] -8.53% | Potency [4] > 20.6 µM

CC1(C)CC(=O)C2=C(C1)OC(N)=C(C#N)C2C1C=CCCC1 (stereo unspecified)
inactive: activity change, negative = inhibition [1] 3.93% | activity change, negative = inhibition [2] 24.4% | activity, negative = inhibition [3] -5.68% | Potency [4] > 20.6 µM

COc1ccc(/C(O)=C2/C(=O)C(=O)N(CCN3CCOCC3)C2c2ccccn2)cc1OC (stereo unspecified)
inactive: activity change, negative = inhibition [1] 3.25% | activity change, negative = inhibition [2] -11% | activity, negative = inhibition [3] -5.39% | Potency [4] > 20.6 µM

O=C(c1ccc(=O)oc1)N1CCN(c2ccc(F)cc2)CC1
inactive: activity change, negative = inhibition [1] 2.08% | activity change, negative = inhibition [2] -11.6% | activity, negative = inhibition [3] -4.16% | Potency [4] > 20.6 µM

Cn1c(NCc2ccccc2)nc2c1c(=O)n(Cc1ccccc1)c(=O)n2C
inactive: activity change, negative = inhibition [1] -27.4% | activity change, negative = inhibition [2] -0.651% | activity, negative = inhibition [3] -21.1% | Potency [4] > 20.6 µM

CCOc1cccc(-c2nn3c(-c4ccccn4)nnc3s2)c1
inactive: activity change, negative = inhibition [1] -15% | activity change, negative = inhibition [2] -14.4% | activity, negative = inhibition [3] -1.87% | Potency [4] > 20.6 µM

Cn1nnnc1SCC(=O)NCC(=O)c1ccccc1
inactive: activity change, negative = inhibition [1] -2.72% | activity change, negative = inhibition [2] 2.64% | activity, negative = inhibition [3] 0.0289% | Potency [4] > 20.6 µM

CC1(C)Cc2c(c(N3CCOCC3)nc3snc(Br)c23)CO1
inactive: activity change, negative = inhibition [1] -5.9% | activity change, negative = inhibition [2] -26.2% | activity, negative = inhibition [3] 13.2% | Potency [4] > 20.6 µM

O=C(O)C1CSCN1S(=O)(=O)c1cccc2nsnc12 (stereo unspecified)
inactive: activity change, negative = inhibition [1] 1.17% | activity change, negative = inhibition [2] 4.31% | activity, negative = inhibition [3] -1.2% | Potency [4] > 20.6 µM

Cc1cc(C)nc(N(C#N)S(=O)(=O)c2ccccc2Cl)n1
inactive: activity change, negative = inhibition [1] 0.835% | activity change, negative = inhibition [2] -12.4% | activity, negative = inhibition [3] -19.9% | Potency [4] > 20.6 µM

COc1ccc(-c2c3c([nH]c(=S)c2C#N)CCC3)cc1
inactive: activity change, negative = inhibition [1] 22.9% | activity change, negative = inhibition [2] -5.23% | activity, negative = inhibition [3] -7.04% | Potency [4] > 20.6 µM

COc1ccc2c(c1)n([O-])c1c([n+]2=O)CCC1
inactive: activity change, negative = inhibition [1] 13.4% | activity change, negative = inhibition [2] -5.03% | activity, negative = inhibition [3] 7.82% | Potency [4] > 20.6 µM

COc1ccc(OCC(=O)OCCN(C)C)cc1
inactive: activity change, negative = inhibition [1] 7.78% | activity change, negative = inhibition [2] 11.6% | activity, negative = inhibition [3] -3.32% | Potency [4] > 20.6 µM

Cc1c(C)n(C(=O)CSc2nccn2C)c2ccccc12
inactive: activity change, negative = inhibition [1] 14.1% | activity change, negative = inhibition [2] -0.559% | activity, negative = inhibition [3] 0.828% | Potency [4] > 20.6 µM

COc1cc(C2Nc3cccc4cccc(c34)N2)cc(OC)c1OC(C)=O
inactive: activity change, negative = inhibition [1] 19.9% | activity change, negative = inhibition [2] 3.51% | activity, negative = inhibition [3] 9.71% | Potency [4] > 20.6 µM
